# Results from PubChem BioAssay AID504332 (National Center for Advancing Translational Sciences (NCATS), 2011).
# Among all 350,000 compounds or so, about 31,000 (8.9%) were called active. About 15% were inconclusive and are not listed. What follows is part of a selection rich in actives, with near analogues and random picks from the rest. Entries that show only a call come without a potency. Values without a mark were called inactive. Calls come from the whole dose curve; as a rule, active = well fitted inhibition curve with a large enough effect; inconclusive = small, poorly fitted or top-dose-only effect; inactive = no such curve, though single readings can be large or run the other way.
# Biological target: Histone-lysine N-methyltransferase EHMT2 (Homo sapiens) (UniProt Q96KQ7)
# Assay: qHTS Assay for Inhibitors of Histone Lysine Methyltransferase G9a; note: nearly all actives have a fitted effect of over 75% in size
# Conditions: G9a H3K9 monomethylation, AlphaScreen, 2 h; series mostly up to 59 µM
# Outline: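 Methyltransferase reactions run at room temperature for 2 h (20 nM enzyme, 500 nM biotin-H3K9 peptide, 20 uM SAM) after a 15 min compound preincubation; product detected by AlphaScreen beads and anti-H3K9me1 antibody.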
# Potency is the fitted concentration of half-maximal effect.
# Chain of Histone-lysine N-methyltransferase EHMT2 (Homo sapiens) (Q96KQ7 913-1193 limits assumed): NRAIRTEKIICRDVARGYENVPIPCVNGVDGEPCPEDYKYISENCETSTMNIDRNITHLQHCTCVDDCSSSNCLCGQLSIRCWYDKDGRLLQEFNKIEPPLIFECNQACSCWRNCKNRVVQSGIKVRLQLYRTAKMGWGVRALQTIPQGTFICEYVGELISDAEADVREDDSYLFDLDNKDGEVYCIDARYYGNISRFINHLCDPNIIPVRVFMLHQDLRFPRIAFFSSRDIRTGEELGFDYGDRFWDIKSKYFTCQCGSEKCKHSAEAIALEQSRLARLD
Compound,Potency,"activity, negative = inhibition"
C/C(=N\Nc1ncc(Cl)cc1Cl)c1cccs1,inactive,–
O=C1CC(c2ccccc2)=NN1c1ccc([N+](=O)[O-])cc1,39.8 µM (active),–
NC(=O)c1cc(S(=O)(=O)NCCCc2ccco2)cs1,inactive,–
O=C(NCc1ccc2c(c1)CCN2C(=O)c1ccccc1)Nc1cc(F)ccc1F,inactive,–
Cc1ccc(S(=O)(=O)N2CCN(C(=O)CSc3cc(C)ccc3C)CC2)c(C)c1,inactive,–
COc1cc(OC)c(C(=O)OCC(=O)N2CC(=O)Nc3ccccc32)cc1OC,inactive,–
CCN1CCN(CCCCOc2ccccc2F)CC1,10 µM (active),–
COc1ccccc1OCCCn1c(-c2ccc(Cl)cc2)nc2ccccc2c1=O,inactive,–
COc1ccccc1N1CCN(c2ccc(=O)n(CC(=O)NCc3ccc(OC(C)C)cc3)n2)CC1,inactive,–
O=C(CSc1nnc(CNC(=O)c2ccccc2)n1-c1ccc(F)cc1)Nc1ccccc1F,inactive,–
Cc1nc2ccc(C(=O)O)cc2[nH]1,70.8 µM (active),–
CCc1noc(C)c1C(=O)N1CCN(S(=O)(=O)c2cccc(C(F)(F)F)c2)CC1,–,9.9% [at 12.7 µM]
COc1cccc(CNCCc2c[nH]c3ccccc23)c1OCc1ccccc1F,44.7 µM (active),–
Cc1oc2ccc(O)c(CN3CCC(C)CC3)c2c1C(=O)Nc1ccccc1,inactive,–
COc1ccc(CNC(=O)CSc2nc3ccccc3nc2Cc2ccccc2)cc1,inactive,–
C#CCOc1ccc(/C=C2/C(=O)ON=C2C)cc1OCC,39.8 µM (active),–
O=c1oc2c(CN3CCCCC3)c(O)ccc2c2c1CCCCC2,inactive,–
Cn1cc(CNC(=O)c2ccc(OC3CCN(Cc4ccccn4)CC3)cc2)cn1,–,0.355% [at 102 µM]
CC(C)c1ccc(C2C(C(=O)c3ccco3)=C(O)C(=O)N2CC2CCCO2)cc1 (centres undefined),44.7 µM (active),–
Cc1nc2sc3c(c2c(=O)n1NC(=O)CCl)CCCC3,–,-21.8% [at 102 µM]

Compound,Potency,"activity, negative = inhibition"
CCOC(=O)c1c(-c2ccccc2)oc2cc(Br)c(O)cc12,–,16.8% [at 102 µM]
O=C1c2ccccc2NC(c2ccccn2)N1NS(=O)(=O)c1ccccc1 (centres undefined),inactive,–
COc1cccc(C(=O)NNC(=O)c2ccccc2Br)c1,inactive,–
CC(C)c1ccc(Cn2c(COc3ccccc3)nc3ccccc32)cc1,inactive,–
COc1cccc(/C=C2\Sc3ccc(C(=O)NCC4CCCO4)cc3N(C)C2=O)c1 (centres undefined),inactive,–
Cc1cc(NS(=O)(=O)c2ccc(NC(=O)C(C)Oc3cccc(C)c3C)cc2)nc(C)n1 (centres undefined),inactive,–
COc1ccc(NC(=O)CSc2nnc(-c3nnn(-c4ccc(F)cc4)c3C)o2)cc1,inactive,–
CC(NC(=O)C1CCCN(S(=O)(=O)c2ccc(-n3cnnn3)cc2)C1)c1ccc(F)cc1 (centres undefined),–,11.5% [at 102 µM]
CCOC(=O)CCCNC(=O)COC(=O)/C=C/c1ccc2c(c1)OCO2,inactive,–
Cc1cccc(CSc2nnc(C)c(=O)n2N)c1,inactive,–
CN1CCN(c2ccc(S(=O)(=O)N3CCCCC3)cc2NC(=O)Cc2ccccc2F)CC1,inactive,–
COc1ccc(NC(=O)CSC2=Nc3ccccc3C3=NC(CC(=O)NCc4ccccc4OC)C(=O)N23)cc1Cl (centres undefined),inactive,–
C/C(=N\OC(=O)c1ccccc1)c1c(C)nc2cc(C)ccn12,50.1 µM (active),–
Cc1[nH]n(-c2ccccc2)c(=O)c1N=Nc1ccccc1C(=O)N1CCCCC1,inactive,–
CCn1cc2nc(SCc3cccc(F)c3)n(CCc3ccccc3)c(=O)c2n1,inactive,–
CCN(Cc1ccccc1)C(=O)Cc1ccc(OC)c(S(=O)(=O)N2CCOCC2)c1,–,-30.1% [at 102 µM]
CCN(CC)CCn1c2c(c(SCC(=O)Nc3ccc(C(C)C)cc3)nc1=O)CCC2,–,-34.3% [at 102 µM]
CN(C)C(=O)N=NC(=O)N(C)C,2.24 µM (active),–
Cc1c(O)c(C)c2c(c1O)C(=O)C[C@@H](c1ccccc1)O2,–,17.8% [at 2.33 µM]
Cc1noc(C)c1C(=O)OCC(=O)/C=C1\N(C)c2ccccc2C1(C)C,inactive,–

Compound,Potency,"activity, negative = inhibition"
Cc1cc(C)c(C(=O)CSc2nc(C)cc(=O)[nH]2)c(C)c1,31.6 µM (active),–
COC(=O)C1=C(O)/C(=C/c2ccc(OCC(=O)Nc3ccccc3)cc2)N=C1C,inactive,–
COc1cc2nc(SCC(=O)Nc3ccccc3F)n3nc(-c4ccccc4)nc3c2cc1OC,inactive,–
COc1cc(Nc2nc(-c3ccc(OC)c(OC)c3)nc3ccccc23)cc(OC)c1,inactive,–
Cc1cc(C)c(S(=O)(=O)N(C)CC(=O)NCC2CCCO2)c(C)c1 (centres undefined),inactive,–
COc1ccc(NC(=O)C2CCCN(S(=O)(=O)c3c(C)[nH]c(=O)[nH]c3=O)C2)c(OC)c1 (centres undefined),inactive,–
CCc1ccc(CN(Cc2ccco2)C(=O)COc2ccc(Cl)c(C)c2)cc1,inactive,–
CCC(=O)N1CCN(c2ccccc2NC(=O)COc2cccc(C)c2C)CC1,inactive,–
N#Cc1ccc(C(=O)OCC(=O)NC(=O)NC2CCCCC2)cc1,–,13.4% [at 2.33 µM]
CCOC(=O)C1(Cc2ccccc2C)CCCN(C(=O)CCc2c(C)noc2C)C1 (centres undefined),inactive,–
COc1ccc(NC(=O)COC(=O)c2n[nH]c3ccccc23)c(OC)c1,–,3.57% [at 12.7 µM]
COc1ccc(OCc2n[nH]c(=S)n2N)cc1,1.78 µM (active),–
O=C(CN1CCC(O)(c2ccccc2)CC1)Nc1ccc2c(c1)OCCO2,inactive,–
COc1cc(OC)cc(C(=O)NNC(=O)CNC(=O)c2ccc(Br)o2)c1,inactive,–
CCn1c(=O)c(=O)[nH]c2c(=O)oc3ccc(S(=O)(=O)Nc4ccc(OC)cc4)cc3c21,inactive,–
Cc1cc(C)c2nc(-c3ccco3)cc(C(=O)O)c2c1,10 µM (active),–
CCCCOC(=O)Cn1c(=O)n(CC(=O)OCCCC)c2cc(C)ccc21,inactive,–
CCOc1ccc(S(=O)(=O)N(CC(=O)NCCSCc2ccc(C)cc2)c2ccccc2)cc1,inactive,–
O=C1c2ccccc2NC(c2ccc(-c3cccc(Cl)c3)o2)N1O (centres undefined),–,25.2% [at 12.7 µM]
